Data from ChEMBL document CHEMBL3988442, “University of Dundee, Small-Polar-MMV Screening Library” (2021).
For some of these results: Measured potencies and affinities stand elsewhere.

What was measured:
Design in all cases: scale not given: direction of the effect not stated beside the values
[1] = target: Protein translocase subunit SecA (Escherichia coli (strain K12)) (UniProt P10408); assay: Assay to Identify E. coli SecA ATPase Inhibitors; format: functional; settings: 30 µM
[2] = target: T1, Ubiquitin-activating enzyme e1, putative (Leishmania donovani (strain BPK282A1)) (UniProt E9BSI1); assay: Leishmania donovani Ubiquitin Activating Enzyme (LdE1); format: functional; settings: 30 µM
T1 sequence (whole entry): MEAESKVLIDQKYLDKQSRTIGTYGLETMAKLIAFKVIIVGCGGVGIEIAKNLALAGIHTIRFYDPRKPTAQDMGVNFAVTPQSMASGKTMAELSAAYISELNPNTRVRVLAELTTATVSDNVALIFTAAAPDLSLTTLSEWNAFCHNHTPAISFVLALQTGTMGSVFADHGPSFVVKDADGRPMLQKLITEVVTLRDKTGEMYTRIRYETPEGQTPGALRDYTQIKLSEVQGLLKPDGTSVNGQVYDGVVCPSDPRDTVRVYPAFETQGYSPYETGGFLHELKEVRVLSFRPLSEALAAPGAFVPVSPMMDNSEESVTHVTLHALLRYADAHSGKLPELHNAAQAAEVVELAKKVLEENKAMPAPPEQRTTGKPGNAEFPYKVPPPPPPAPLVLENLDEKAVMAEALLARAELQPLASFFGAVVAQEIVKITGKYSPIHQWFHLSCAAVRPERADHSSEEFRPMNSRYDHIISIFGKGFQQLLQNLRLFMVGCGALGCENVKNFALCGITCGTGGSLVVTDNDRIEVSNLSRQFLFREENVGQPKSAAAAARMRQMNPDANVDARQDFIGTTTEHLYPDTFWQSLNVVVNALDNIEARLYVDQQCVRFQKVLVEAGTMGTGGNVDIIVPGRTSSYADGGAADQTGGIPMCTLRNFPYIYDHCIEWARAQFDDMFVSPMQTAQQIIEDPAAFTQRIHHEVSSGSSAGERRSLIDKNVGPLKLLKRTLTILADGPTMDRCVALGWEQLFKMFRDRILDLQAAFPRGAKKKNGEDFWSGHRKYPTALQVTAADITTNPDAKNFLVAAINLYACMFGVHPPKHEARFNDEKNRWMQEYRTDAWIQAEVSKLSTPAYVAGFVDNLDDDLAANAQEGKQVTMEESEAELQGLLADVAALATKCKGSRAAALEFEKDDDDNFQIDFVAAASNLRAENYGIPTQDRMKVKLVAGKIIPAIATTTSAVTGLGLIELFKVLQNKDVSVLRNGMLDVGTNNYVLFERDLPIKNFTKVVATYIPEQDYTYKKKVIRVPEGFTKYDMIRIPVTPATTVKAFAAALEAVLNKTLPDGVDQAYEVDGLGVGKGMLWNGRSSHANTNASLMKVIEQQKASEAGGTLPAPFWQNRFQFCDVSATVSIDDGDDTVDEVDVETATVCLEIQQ

[3] = target: AMP-activated protein kinase, AMPK (Homo sapiens) (UniProt P54646+O43741+P54619+Q9UGJ0+Q9Y478+Q13131+Q9UGI9); assay: AMP-dependent Kinase enzyme assay. An in vitro enzyme assay that detects ADP turnover that is directly proportional to AMPK activity. This uses naive AMPK that is activated during the assay with MK-8722; format: functional; settings: 30 µM
[4] = target: Sialic acid-binding Ig-like lectin 9 (Homo sapiens) (UniProt Q9Y336); assay: Hs-Siglec9 ALPHAscreen SOP 20170721; settings: 10 µM
Sequence of Sialic acid-binding Ig-like lectin 9 (Homo sapiens) (Q9Y336 whole entry): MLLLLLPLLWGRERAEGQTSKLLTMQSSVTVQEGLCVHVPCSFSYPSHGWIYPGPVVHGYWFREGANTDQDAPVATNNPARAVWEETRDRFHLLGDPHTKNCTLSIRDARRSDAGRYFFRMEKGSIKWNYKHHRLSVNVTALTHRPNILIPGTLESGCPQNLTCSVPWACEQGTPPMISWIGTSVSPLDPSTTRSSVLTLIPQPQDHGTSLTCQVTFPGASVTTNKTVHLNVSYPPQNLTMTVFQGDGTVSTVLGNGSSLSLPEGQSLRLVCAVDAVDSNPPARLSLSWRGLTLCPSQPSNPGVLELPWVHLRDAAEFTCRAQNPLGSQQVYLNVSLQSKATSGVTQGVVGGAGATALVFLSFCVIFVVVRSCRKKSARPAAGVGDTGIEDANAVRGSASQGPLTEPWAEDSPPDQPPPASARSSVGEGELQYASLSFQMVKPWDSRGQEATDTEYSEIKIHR

[5] = test system: Trypanosoma cruzi; assay: Trypanosoma cruzi phosphomannomutase and mannose-1-phosphate guanylyltransferase assay; format: functional; settings: 10 µM
[6] = target: T2, Arginase-2, mitochondrial (Homo sapiens) (UniProt P78540); assay: in vitro enzyme assay to detect the production of urea directly proportional to the activity of Arginase II; format: functional; settings: 33.3 µM; further: in the data most compounds retested in dose-response had high values
T2 sequence (whole entry): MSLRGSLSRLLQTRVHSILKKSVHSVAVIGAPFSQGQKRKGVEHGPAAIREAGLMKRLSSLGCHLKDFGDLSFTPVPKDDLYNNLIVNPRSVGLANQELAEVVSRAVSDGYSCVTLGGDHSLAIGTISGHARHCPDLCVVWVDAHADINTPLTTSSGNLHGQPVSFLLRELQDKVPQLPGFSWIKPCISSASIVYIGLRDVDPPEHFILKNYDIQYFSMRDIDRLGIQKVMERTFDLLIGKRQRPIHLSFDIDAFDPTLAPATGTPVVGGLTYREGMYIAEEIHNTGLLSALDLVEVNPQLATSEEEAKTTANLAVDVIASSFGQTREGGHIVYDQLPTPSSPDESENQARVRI

[7] = target: T3, Proteasome subunit beta (Trypanosoma cruzi) (UniProt O96673); assay: Trypanosoma cruzi proteasome chymotrypsin-like activity (TcProtChymo) assay.; further: in the data most compounds retested in dose-response had high values; format: functional; settings: 9.37 µM
T3 sequence (whole entry): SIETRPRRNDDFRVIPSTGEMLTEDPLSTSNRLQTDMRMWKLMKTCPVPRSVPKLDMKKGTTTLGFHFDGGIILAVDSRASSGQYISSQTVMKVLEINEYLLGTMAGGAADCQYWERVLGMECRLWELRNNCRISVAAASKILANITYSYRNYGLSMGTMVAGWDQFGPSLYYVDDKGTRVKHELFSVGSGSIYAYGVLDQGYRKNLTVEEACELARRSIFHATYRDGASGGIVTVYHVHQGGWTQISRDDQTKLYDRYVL

[8] = species: Homo sapiens; assay: To identify inhibition of the IFN signalling (Jak-Stat) pathway via expression of an eGFP reporter gene under the control of an IFN-stimulated response element (ISRE) containing MxA promoter.; format: functional; settings: 30 µM
[9] = target: T4, Tyrosyl-tRNA synthetase, putative (Trypanosoma cruzi (strain CL Brener)) (UniProt Q4DSP6); assay: Trypanosoma cruzi tyrosyl tRNA synthetase (TcYRS) _High Tyrosine SOP; format: functional; settings: 30 µM; further: in the data most compounds retested in dose-response had high values
T4 sequence (whole entry): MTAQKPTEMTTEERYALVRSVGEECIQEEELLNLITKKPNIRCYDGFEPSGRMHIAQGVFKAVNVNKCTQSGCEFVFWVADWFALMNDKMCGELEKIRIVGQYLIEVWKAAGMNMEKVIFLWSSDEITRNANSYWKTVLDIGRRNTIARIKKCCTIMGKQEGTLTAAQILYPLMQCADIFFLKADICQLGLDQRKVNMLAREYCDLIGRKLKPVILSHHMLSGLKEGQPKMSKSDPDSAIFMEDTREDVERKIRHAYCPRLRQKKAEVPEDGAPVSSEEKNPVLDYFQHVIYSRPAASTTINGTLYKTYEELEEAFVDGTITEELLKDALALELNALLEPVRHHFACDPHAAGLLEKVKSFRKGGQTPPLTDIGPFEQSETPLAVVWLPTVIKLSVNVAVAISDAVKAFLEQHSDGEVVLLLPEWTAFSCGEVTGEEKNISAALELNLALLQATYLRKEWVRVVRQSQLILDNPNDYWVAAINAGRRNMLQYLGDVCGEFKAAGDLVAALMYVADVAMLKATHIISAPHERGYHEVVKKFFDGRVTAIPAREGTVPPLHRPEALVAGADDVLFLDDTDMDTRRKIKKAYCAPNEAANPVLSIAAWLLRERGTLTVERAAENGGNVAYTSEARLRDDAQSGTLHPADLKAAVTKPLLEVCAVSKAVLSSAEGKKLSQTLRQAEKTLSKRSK

[10] = target: T4, Tyrosyl-tRNA synthetase, putative (Trypanosoma cruzi (strain CL Brener)); assay: Trypanosoma cruzi tyrosyl tRNA synthetase (TcYRS) SOP; format: functional; settings: 30 µM
[11] = target: Chromo domain-containing protein 1 (Saccharomyces cerevisiae (strain ATCC 204508 / S288c) (Baker's yeast)) (UniProt P32657); assay: ScCHD-1 Enzyme Inhibition Assay; format: functional; settings: 30 µM; further: in the data most compounds retested in dose-response had high values
Sequence of Chromo domain-containing protein 1 (Saccharomyces cerevisiae (strain ATCC 204508 / S288c) (Baker's yeast)) (P32657 whole entry, the tested form may be a part): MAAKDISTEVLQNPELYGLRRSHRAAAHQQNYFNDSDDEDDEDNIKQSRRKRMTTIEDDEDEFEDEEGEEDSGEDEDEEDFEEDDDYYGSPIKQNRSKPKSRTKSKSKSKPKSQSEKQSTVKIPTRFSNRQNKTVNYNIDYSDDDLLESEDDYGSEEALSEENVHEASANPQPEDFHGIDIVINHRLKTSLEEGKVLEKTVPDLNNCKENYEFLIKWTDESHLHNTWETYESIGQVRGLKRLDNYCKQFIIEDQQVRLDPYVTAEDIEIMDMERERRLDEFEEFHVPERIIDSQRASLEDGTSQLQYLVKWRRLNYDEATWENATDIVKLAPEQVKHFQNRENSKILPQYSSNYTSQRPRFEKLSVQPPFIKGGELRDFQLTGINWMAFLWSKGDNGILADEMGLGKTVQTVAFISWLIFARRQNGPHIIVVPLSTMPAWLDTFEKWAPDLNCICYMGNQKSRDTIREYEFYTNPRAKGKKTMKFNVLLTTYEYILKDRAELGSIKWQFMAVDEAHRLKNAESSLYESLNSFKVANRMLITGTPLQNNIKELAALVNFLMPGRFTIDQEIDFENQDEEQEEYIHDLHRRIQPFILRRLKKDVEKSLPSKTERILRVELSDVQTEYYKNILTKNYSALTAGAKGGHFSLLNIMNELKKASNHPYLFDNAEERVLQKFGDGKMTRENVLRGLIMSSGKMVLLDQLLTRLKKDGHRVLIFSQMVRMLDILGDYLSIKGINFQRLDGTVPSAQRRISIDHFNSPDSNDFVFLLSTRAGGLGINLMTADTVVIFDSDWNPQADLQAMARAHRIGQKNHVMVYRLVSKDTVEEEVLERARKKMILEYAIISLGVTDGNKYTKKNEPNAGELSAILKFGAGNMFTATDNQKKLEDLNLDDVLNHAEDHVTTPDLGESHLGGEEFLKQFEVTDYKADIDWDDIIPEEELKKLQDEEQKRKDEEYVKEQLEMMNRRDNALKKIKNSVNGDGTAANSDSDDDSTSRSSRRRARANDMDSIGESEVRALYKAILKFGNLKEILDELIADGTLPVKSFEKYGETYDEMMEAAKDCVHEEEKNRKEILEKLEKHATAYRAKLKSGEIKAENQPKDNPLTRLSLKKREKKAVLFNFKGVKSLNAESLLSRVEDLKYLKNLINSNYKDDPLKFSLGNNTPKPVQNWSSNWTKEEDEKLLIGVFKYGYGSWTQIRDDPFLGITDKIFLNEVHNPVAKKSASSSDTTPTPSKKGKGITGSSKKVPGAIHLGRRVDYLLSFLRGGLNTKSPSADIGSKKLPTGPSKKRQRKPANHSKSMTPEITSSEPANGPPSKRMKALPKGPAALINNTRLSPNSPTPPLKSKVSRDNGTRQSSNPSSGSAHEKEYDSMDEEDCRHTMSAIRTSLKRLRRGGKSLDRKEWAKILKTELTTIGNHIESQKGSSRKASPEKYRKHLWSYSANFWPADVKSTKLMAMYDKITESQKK

Sequence of Protein translocase subunit SecA (Escherichia coli (strain K12)) (P10408 whole entry): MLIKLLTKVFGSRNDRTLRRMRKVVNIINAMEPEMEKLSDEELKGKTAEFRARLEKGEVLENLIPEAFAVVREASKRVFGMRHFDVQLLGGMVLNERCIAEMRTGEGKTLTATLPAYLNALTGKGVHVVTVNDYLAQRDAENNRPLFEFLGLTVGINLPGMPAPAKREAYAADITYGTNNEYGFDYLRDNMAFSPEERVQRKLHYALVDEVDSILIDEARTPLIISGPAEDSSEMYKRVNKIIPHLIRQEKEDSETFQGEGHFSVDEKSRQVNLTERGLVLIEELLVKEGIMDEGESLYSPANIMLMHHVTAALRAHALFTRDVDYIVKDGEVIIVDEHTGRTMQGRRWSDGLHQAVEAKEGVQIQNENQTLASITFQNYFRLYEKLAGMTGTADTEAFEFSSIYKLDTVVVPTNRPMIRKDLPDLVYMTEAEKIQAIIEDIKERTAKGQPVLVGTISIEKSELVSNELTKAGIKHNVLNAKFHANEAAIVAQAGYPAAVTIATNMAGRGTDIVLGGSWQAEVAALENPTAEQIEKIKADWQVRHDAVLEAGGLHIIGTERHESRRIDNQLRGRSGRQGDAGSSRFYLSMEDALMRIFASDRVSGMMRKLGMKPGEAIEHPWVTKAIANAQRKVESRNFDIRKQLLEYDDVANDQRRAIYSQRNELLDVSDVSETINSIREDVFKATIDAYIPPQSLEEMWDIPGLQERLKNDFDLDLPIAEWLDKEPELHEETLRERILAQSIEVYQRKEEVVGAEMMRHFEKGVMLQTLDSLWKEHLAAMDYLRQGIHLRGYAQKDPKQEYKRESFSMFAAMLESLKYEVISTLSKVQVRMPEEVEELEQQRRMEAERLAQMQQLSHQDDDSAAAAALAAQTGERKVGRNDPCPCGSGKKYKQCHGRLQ

SMILES | Percent Effect [1] [%] | Percent Effect [2] [%] | Percent Effect [3] [%] | Percent Effect [4] [%] | Percent Effect [5] [%] | Percent Effect [6] [%] | Percent Effect [7] [%] | Percent Effect [8] [%] | Percent Effect [9] [%] | Percent Effect [10] [%] | Percent Effect [11] [%]
N#CCCN(C(=O)CN1CCCC1Cc1ccccc1)c1ccccc1 (stereo not given) | -5.2 | 2.7 | -1.32 | 26.1 | 4.1 | 10.8 | 5.33 | 0.149 | 11.9 | 13.4 | -6.86
Oc1cc(CCC2CCCCN2)cc(-c2ccncc2)c1 (stereo not given) | -5.49 | 0 | -8.16 | 0.305 | -3.92 | 0.909 | 20.1 | 1.09 | 2.15 | 7.5 | -3.03
O=C1COC2(CCN(Cc3ccoc3)CC2)CN1c1ccsc1 | 0.00228 | 18.7 | 6.94 | -2.69 | -0.591 | 1.63 | 14.4 | -27.3 | 7.45 | 11.5 | -2.01
Cc1nn(C)c(Cl)c1C1CCCN1C(=O)c1nccnc1N (stereo not given) | -2.73 | 16.2 | -10.8 | -6.66 | -3.3 | 0.802 | 12.4 | 1.8 | 7.39 | 18.5 | -6.71
Cc1cnc(CN2CCOC(Cn3nc(C)nc3C)C2)cn1 (stereo not given) | -1.64 | 17.7 | -6.35 | 2.13 | 4.82 | 3.42 | 15.8 | -21.9 | 6.4 | 24.1 | -3.57
O=C(CN1CCCC(Cn2cncn2)C1)NCc1ccco1 (stereo not given) | -2.6 | 0 | -4.08 | -5 | -8.12 | 8.27 | 7.87 | 6.12 | 1.48 | -1.24 | 4.31
CN1CCC(Oc2ccc(NC(=O)c3ccccc3Br)cc2)CC1 | -0.903 | -2.6 | 0.999 | 7.1 | 6 | -4.14 | 10.8 | 7.69 | 1.07 | 3.7 | -4.57
CC(C)n1ccnc1C1CCCN(c2ccnc3ccccc23)C1 (stereo not given) | -5.45 | 2.67 | 3.66 | 2 | -0.487 | -1.04 | 1.57 | 53.9 | 7.1 | 6.17 | -6.66
CCC(C)[C@H](NC(=O)c1cc(Br)ccc1-n1cnnn1)C(=O)OC (stereo not given in full) | -3 | -1.33 | -6.14 | -6.61 | -2.36 | -11.1 | 2.03 | -0.401 | -19.1 | -17.9 | 0.0287
O=C1CCC(C(=O)NCc2nncn2-c2ccccc2)CN1 (stereo not given) | -6.76 | 10.8 | -10.2 | 20.8 | 3.68 | -7.21 | 1.8 | 7.93 | 2.46 | 23.5 | -12.7
CCCc1nnsc1C(=O)NCC1CCN(c2ccccn2)CC1 | -0.329 | 11 | -5.48 | 2.44 | 4.5 | 11.8 | 21.3 | 25.2 | 5.38 | 20 | -6.53
CC(C)c1nccn1C1CCCN(C(=O)c2ccc3c(c2)OCO3)C1 (stereo not given) | 1.45 | -2.6 | 7.64 | -5.54 | 1.27 | 5.26 | 3.96 | 9.94 | 0 | -2.35 | -9.35
CCN(CC1CCOC1)C(=O)c1ccccc1NS(=O)(=O)CC (stereo not given) | -5.12 | 7.89 | -0.433 | -1.92 | 1.03 | -1.08 | 6.34 | -2.41 | 7.39 | 18.5 | -4.83
CC(C)c1ccc(OCn2ccc(C(=O)N3CCCC3)n2)cc1 | -3.25 | 10.4 | 1.81 | 12.1 | 6.2 | -81.4 | 12.5 | 52.2 | 3.23 | 8.64 | -6.24
CSc1ccc(S(=O)(=O)N2CCCCC2CCNC(C)=O)cc1 (stereo not given) | 0.287 | 11 | -3.42 | 4.24 | 1.59 | 1.6 | 14.8 | 9.17 | 7.29 | 16.1 | -5.63
CS(=O)(=O)N1CCCCCC1C1CCN(c2ncccn2)CC1 (stereo not given) | -4.78 | 2.63 | 2.07 | 1.83 | -4.13 | -1.92 | 2.17 | 24.7 | 1.47 | 7.32 | 0.0825
O=C(CC1CC1)NCc1cc(=O)n2c(n1)CN(Cc1ccoc1)CCC2 | -2.92 | -11 | -1.08 | 0.919 | 7.34 | -1.2 | 18.9 | 4.85 | 3.12 | 6.17 | -3.77
COc1ccc(CN2CCc3ncnc(OC(C)C)c3CC2)cc1 | 2.24 | 10.7 | 7.06 | -5.75 | -6.37 | -53.9 | 16.2 | 19 | -14.6 | 0 | -4.41
COc1ccc(OC)c(C2C3=C(COC3=O)Nc3[nH]nc(C)c32)c1 (stereo not given) | -1.85 | 17.3 | 0.267 | -8.04 | 5.11 | 17.1 | 3.33 | 7.65 | 4.23 | 10.3 | -11.1
COCC1CN(Cc2ccncc2)Cc2nnn(CC3CC3)c21 (stereo not given) | -1.08 | 0 | 2.57 | 2.54 | 0.688 | -1.38 | 1.33 | -3.55 | 0 | -1.24 | 3.24
